Laboratory results: PubChem BioAssay (Tox21)
Where “and” joins values, the source holds several entries; their conditions need not be identical. Equal values may be shown once. Results filed as inconclusive are left out. Where a call stands in place of a potency, no number is given. Calls of active or inactive are those of the source. Calls come from the whole dose curve; as a rule, active = well fitted cell-killing curve with a large enough effect in the repeat runs; inconclusive = weak or mixed curves; inactive = flat fitted curve, though single readings scatter.

Assay: qHTS assay to identify small molecule antagonists of the estrogen related receptor (ERR) signaling pathway from Tox21 library - cell viability counter screen (AID 1224834); note: nearly all actives have a fitted effect of over 30% in size
Details: ERR reporter cells viability, CellTiter-Fluor, 17.5 h; series mostly up to 92.4 µM
Text: National Center for Advancing Translational Sciences [NCATS]
NIH Chemical Genomics Center [NCGC]
U.S. Environmental Protection Agency [EPA]
National Institutes of Environmental Health Sciences [NIEHS]
National Toxicology Program [NTP]
U.S. Food and Drug Administration [FDA]
Estrogen related receptors (ERRs), the first orphan nuclear receptors discovered, play an important role in the control of cellular energy metabolism. ERRs are required for high-energy production in response to the environmental challenges. ERR-alpha was also identified as an adverse marker for breast cancer progression; ERR-alpha-positive tumors have a poor prognosis. To screen and to identify environmental compounds that perturb the ERR signaling pathways could provide valuable information for potential therapeutic or preventive measures in the treatment of metabolic disease. To differentiate true ERR antagonists or agonist from cytotoxic substances, the assay is multiplexed with cell viability assay.
Tox21 Assay Protocol Summary:
The ERR cells were dispensed at 2,000 cells/5 ul/well in 1536-well white plates using a Multidrop dispenser. After the assay plates were incubated at a 37 C/5% CO2 incubator for 6 hours, 23 nL of compounds dissolved in DMSO, positive and negative controls or DMSO only was transferred to the assay plate by a pin tool. The plates were incubated at 37 C for 17.5 hours. 1 ul/well of CellTiter-Fluor reagent was added into the assay plates using a Flying Reagent Dispenser. After 30-minute incubation at 37 C/5% CO2, the fluorescence intensity in the plates was measured using a ViewLux plate reader.
Potency is the fitted concentration of half-maximal effect.

| SMILES | Potency |
| --- | --- |
| CCOC(=O)C1OC1(C)c1ccccc1 (stereo not given) | inactive |
| CCOP(=S)(OCC)Oc1ccc(S(C)=O)cc1 (stereo not given) | inactive |
| Cc1ncc(C[n+]2csc(CCO)c2C)c(N)n1 | inactive |
| C[C@H]1[C@@H]2Cc3ccc(O)cc3[C@@]1(C)CCN2C | inactive |
| O=C(O)CCCOc1ccc(Cl)cc1Cl | inactive |
| CON(C)C(=O)Nc1ccc(Cl)cc1 | inactive |
| CCC1(C2=NCCN2)Cc2ccccc2O1 (stereo not given) | inactive |
| C=CCN1C[C@H](C)N([C@H](c2ccc(C(=O)N(CC)CC)cc2)c2cccc(OC)c2)C[C@H]1C | inactive |
| CCCC1CCCCN1 (stereo not given) | inactive |
| CN(C)c1ccc(N=O)cc1 | 27.4 µM (active) and 48.6 µM (active) |
| NP(N)(=O)NC(=O)c1ccc(F)cc1 | inactive |
| O=C(O)c1cc(I)cc(I)c1I | inactive |
| CCC1(CCC(C)C)C(=O)NC(=O)NC1=O | inactive |
| CC(Oc1cc(Cl)c(Cl)cc1Cl)C(=O)O (stereo not given) | inactive |
| CCCCNC(=O)OCC#CI | 54.2 µM (active) and 68.6 µM (active) |
| CC(C)[C@@H](C(=O)O[C@@H](C#N)c1cccc(Oc2ccccc2)c1)c1ccc(Cl)cc1 | inactive |
| Cc1ccc(N)c(C)c1 | inactive |
| CCC1CCC(=O)O1 (stereo not given) | inactive |
| CC1(C)CC(=O)CC(C)(C)N1[O] | inactive |
| O=C([O-])c1ccccn1.O=C([O-])c1ccccn1.O=C([O-])c1ccccn1.[Cr+3] | inactive |

| SMILES | Potency |
| --- | --- |
| c1ccc2c(c1)-c1cccc3cccc-2c13 | inactive |
| O=[N+]([O-])c1cc(Cl)c(Cl)cc1Cl | inactive |
| CCC1(CC)C(=O)NC(=O)NC1=O | inactive |
| N#CC(C#N)=C(C#N)C#N | inactive |
| Nc1ccc2c(c1)Cc1ccccc1-2 | inactive |
| C=C(Cl)Cl | inactive |
| COC1=CC(=O)O[C@@H](/C=C/c2ccc3c(c2)OCO3)C1 | inactive |
| CCSCc1ccccc1OC(=O)NC | inactive |
| C=CC(=O)OCC | inactive |
| CN1CC[C@]23c4c5ccc(O)c4O[C@H]2[C@@H](O)C=C[C@H]3[C@H]1C5 | inactive |
| O=C(NCNC(=O)NC1C(=O)NC(=O)N1CO)NC1C(=O)NC(=O)N1CO (stereo not given) | inactive |
| O=C(Cl)OCCOCCOC(=O)Cl | inactive |
| Clc1ccc2ccccc2c1 | inactive |
| C=CCSSCC=C | inactive |
| CNC(=O)Oc1cccc(N=CN(C)C)c1 | inactive |
| CCNC(=O)NC(=O)/C(C#N)=N/OC | inactive |
| CCCCC(CC)COC(=O)c1c(Br)c(Br)c(Br)c(Br)c1C(=O)OCC(CC)CCCC (stereo not given) | inactive |
| CCCC[N+](CCCC)(CCCC)CCCC | inactive |
| Nc1ccccc1C(=O)OCC(O)CO (stereo not given) | inactive |
| O=C(O)C(F)(F)C(F)(F)C(F)(F)C(F)(F)C(F)(F)C(F)(F)C(F)(F)C(F)(F)F | inactive |
